Measurements reported in the supplement of paper PMC10849652.
Of roughly 7,900 targets only a part is listed; those with a hit were picked by preference. About 0.6% of all pairs of compound and target were hits. Values without a mark were called inactive.

Assays:
Experiment in all cases: log2 fold change, soluble protein after heating vs DMSO (PISA); higher = thermal stabilisation; K562 cells, 10 uM, 30 min; active = over 0.2 and 3.5 SD of the protein, either way, in both replicates (recomputed)
[1] = compound: C#Cc1cccc(Nc2ncnc3cc(OCCOC)c(OCCOC)cc23)c1 [erlotinib]
How it was run: (§1)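 Aliquots of K562 cells (2×10^6 cells/mL) treated with 10 μM compound for 30 min were heated for 3 min over 48°C-58°C. After pooling and extraction in PBS with 0.5% NP-40 at 4°C, soluble protein from a 21,000xg, 90 min spin was quantified by TMTpro 16plex LC-MS/MS with channel sums equalised. Thermal stability is expressed against control samples, from duplicates, as a log2 fold change.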

[2] = compound: C/C(=N\NC(=O)C1=CC(=CC=C1)S(=O)(=O)N2CCOCC2)/C3=C(C=CC(=C3)Cl)O
How it was run: as §1

[3] = compound: C1=CC(=C(C=C1Cl)C2=NC3=NC=CN=C3C(=N2)NC4=CC=NC=C4)F
How it was run: as §1

[4] = compound: C1=CC(=CC=C1C2=NC3=C(N2)C=C(C=C3)C(=O)N)OC4=CC=C(C=C4)Cl
How it was run: as §1

[5] = compound: C1=CC2=C(C=CC(=C2)/C=C\3/C(=O)NC(=NCC4=CC=CS4)S3)N=C1
How it was run: as §1

[6] = compound: C1=CC2=NC=CN=C2C=C1/C=C/3\C(=O)NC(=O)S3
How it was run: as §1

[7] = compound: C1=CC=C(C=C1)C2=NC(=C(N2)C3=CC=NC=C3)C4=CC(=C(C=C4)Cl)O
How it was run: as §1

[8] = compound: C1=CC=C2C(=C1)C3=NNC4=CC=CC(=C43)C2=O
How it was run: as §1

[9] = compound: C1CCN(C1)C(=O)NC2=CC=CC(=C2)NC3=NC=C(C(=N3)NCCC4=CN=CN4)Br
How it was run: as §1

[10] = compound: C1CN(CCC1(CC2=CC=C(C=C2)Cl)N)C3=NC=NC4=C3C=CN4
How it was run: as §1

Sequence of UniProt Q15014 (Q15014 whole entry, looked up): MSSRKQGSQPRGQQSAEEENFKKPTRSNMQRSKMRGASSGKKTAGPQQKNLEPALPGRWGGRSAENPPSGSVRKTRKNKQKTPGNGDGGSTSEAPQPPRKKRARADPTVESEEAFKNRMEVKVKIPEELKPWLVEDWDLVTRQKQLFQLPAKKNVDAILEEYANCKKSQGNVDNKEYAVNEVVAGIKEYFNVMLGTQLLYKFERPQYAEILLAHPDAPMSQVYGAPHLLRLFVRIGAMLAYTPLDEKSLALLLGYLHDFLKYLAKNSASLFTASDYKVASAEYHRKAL
Sequence of UniProt Q8NI08 (Q8NI08 whole entry, looked up): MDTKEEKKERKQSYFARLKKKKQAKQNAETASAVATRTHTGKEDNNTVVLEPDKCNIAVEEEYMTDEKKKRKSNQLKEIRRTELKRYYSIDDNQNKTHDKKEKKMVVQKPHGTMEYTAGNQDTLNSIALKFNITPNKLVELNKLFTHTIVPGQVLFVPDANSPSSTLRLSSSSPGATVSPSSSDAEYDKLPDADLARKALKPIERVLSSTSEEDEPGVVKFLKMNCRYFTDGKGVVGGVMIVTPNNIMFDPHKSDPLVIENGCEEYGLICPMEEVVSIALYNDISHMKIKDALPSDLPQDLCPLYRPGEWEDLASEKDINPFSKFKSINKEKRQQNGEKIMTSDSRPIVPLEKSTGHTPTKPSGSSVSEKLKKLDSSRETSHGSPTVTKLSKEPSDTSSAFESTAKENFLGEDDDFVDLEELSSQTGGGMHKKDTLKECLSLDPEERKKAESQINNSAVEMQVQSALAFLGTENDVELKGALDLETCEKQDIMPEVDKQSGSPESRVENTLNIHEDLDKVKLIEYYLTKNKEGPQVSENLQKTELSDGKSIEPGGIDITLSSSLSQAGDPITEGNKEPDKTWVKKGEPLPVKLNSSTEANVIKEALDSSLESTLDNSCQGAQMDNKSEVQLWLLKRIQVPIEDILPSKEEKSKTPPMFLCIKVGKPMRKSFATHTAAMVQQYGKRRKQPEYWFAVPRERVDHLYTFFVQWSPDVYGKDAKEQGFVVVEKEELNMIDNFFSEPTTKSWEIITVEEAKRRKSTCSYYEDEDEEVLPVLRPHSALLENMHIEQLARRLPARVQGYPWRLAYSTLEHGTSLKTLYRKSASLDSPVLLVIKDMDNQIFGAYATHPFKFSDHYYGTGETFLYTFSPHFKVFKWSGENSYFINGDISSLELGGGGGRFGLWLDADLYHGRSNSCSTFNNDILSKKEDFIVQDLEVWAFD
Sequence of UniProt Q96IV0 (Q96IV0 whole entry, looked up): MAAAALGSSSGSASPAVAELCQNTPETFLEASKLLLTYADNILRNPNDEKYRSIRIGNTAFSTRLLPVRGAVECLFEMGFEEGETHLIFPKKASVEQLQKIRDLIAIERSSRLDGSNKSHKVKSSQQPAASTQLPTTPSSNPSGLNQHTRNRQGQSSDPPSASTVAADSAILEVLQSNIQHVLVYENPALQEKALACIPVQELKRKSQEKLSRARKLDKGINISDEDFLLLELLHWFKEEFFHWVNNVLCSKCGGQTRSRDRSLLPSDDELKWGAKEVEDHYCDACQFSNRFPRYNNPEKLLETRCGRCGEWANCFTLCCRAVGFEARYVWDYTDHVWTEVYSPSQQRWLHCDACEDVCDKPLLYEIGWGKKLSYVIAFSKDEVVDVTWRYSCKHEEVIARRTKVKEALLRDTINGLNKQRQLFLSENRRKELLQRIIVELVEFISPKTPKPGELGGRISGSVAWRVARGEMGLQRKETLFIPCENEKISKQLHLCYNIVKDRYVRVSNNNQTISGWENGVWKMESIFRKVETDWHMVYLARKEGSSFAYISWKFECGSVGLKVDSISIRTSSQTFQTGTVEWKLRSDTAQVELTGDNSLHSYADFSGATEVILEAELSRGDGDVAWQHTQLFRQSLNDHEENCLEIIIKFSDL
Sequence of UniProt O95169 (O95169 whole entry, looked up): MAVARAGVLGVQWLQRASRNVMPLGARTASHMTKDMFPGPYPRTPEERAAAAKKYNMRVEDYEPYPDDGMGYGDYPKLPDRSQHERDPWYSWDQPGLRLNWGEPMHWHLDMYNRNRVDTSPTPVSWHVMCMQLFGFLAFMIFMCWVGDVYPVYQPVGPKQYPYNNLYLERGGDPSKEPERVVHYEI
Sequence of UniProt Q6N063 (Q6N063 whole entry, looked up): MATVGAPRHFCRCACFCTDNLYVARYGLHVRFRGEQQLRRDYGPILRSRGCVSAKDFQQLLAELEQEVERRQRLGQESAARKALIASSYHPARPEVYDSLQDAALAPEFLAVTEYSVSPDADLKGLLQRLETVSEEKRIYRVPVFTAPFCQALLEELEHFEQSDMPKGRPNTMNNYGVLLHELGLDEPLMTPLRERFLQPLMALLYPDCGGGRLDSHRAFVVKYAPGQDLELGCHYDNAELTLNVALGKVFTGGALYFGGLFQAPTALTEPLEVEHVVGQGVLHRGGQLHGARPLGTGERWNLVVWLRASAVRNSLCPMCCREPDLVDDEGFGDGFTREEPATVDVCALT
Sequence of UniProt O00567 (O00567 whole entry, looked up): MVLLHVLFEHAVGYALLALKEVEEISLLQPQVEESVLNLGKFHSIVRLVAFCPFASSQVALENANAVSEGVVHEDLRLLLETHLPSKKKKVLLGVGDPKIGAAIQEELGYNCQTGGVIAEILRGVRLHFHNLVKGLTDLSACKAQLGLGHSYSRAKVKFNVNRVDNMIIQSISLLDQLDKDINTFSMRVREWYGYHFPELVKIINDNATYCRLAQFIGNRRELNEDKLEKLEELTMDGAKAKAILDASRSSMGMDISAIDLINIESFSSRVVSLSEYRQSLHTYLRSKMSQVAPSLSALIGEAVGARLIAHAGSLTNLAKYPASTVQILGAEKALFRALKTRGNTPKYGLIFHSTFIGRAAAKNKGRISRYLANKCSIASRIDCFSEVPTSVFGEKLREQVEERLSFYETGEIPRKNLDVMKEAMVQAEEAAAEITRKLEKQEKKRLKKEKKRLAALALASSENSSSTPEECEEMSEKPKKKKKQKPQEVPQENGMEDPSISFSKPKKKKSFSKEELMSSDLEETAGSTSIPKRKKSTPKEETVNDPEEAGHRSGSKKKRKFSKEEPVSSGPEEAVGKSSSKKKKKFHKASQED
Sequence of UniProt Q9HBL8 (Q9HBL8 whole entry, looked up): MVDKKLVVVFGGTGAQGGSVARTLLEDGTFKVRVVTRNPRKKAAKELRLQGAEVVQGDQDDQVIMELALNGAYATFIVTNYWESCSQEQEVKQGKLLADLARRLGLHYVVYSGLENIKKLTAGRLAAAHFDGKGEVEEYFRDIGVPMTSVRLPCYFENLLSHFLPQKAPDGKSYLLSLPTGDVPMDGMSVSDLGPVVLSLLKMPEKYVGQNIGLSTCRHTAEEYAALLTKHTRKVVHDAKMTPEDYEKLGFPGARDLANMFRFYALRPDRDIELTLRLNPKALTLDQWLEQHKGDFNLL
Sequence of UniProt Q96PU5 (Q96PU5 whole entry, looked up): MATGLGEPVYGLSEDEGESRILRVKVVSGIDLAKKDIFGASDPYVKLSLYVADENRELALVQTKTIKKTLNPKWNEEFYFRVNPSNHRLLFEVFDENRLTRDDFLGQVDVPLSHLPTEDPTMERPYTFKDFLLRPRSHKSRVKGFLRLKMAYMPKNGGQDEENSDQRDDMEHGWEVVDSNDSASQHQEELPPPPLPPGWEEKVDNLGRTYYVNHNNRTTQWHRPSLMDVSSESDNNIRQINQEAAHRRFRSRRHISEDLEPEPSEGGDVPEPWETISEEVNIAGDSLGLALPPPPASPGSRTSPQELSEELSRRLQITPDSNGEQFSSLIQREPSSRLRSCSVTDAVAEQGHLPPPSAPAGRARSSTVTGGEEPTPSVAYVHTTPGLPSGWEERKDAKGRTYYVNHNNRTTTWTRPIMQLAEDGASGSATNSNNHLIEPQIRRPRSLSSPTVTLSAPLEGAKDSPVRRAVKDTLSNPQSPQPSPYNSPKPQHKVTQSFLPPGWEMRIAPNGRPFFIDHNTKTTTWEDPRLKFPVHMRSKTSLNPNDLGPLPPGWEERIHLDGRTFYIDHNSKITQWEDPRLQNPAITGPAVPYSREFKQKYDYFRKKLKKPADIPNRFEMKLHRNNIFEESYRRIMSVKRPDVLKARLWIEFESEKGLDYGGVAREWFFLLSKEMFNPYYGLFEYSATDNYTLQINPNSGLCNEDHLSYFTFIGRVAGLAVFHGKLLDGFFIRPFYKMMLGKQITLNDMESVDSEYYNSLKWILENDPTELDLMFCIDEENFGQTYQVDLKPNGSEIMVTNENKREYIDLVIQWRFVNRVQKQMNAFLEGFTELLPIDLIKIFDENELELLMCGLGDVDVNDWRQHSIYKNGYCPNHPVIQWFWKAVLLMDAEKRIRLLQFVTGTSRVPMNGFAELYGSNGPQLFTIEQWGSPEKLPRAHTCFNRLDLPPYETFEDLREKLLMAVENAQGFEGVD
Sequence of UniProt Q330K2 (Q330K2 whole entry, looked up): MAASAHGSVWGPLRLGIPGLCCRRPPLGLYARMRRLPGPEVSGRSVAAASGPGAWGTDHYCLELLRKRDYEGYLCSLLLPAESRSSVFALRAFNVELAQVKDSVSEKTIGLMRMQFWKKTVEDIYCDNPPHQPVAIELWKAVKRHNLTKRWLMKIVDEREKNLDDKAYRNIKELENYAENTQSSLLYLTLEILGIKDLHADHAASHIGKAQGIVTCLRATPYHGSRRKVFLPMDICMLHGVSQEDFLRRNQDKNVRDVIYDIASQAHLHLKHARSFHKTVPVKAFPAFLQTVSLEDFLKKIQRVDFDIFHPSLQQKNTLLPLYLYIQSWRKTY
Sequence of UniProt Q9BT67 (Q9BT67 whole entry, looked up): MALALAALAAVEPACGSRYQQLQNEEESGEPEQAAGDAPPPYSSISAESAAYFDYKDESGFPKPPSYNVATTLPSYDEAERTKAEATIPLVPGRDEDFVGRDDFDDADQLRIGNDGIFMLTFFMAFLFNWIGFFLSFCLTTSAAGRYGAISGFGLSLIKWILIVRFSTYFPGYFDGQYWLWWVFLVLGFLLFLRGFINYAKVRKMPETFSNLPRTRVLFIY
Sequence of UniProt O95182 (O95182 whole entry, looked up): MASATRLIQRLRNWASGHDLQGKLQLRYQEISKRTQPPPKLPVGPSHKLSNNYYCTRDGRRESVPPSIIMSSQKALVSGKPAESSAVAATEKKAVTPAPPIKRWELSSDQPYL

Target	log2 fold change [1]	log2 fold change [2]	log2 fold change [3]	log2 fold change [4]	log2 fold change [5]	log2 fold change [6]	log2 fold change [7]	log2 fold change [8]	log2 fold change [9]	log2 fold change [10]
NCOA7 (UniProt Q8NI08)	-0.027	0.063	-0.047	0.004	0.07	-0.048	0.014	0.011	0.024	0.045
NECTIN2 (UniProt Q92692)	0.002	0.005	0.064	-0.006	0.002	0.008	-0.04	-0.041	-0.045	0.077
MORF4L2 (UniProt Q15014)	-0.114	-0.056	-0.181	0.02	-0.03	0.002	-0.108	-0.039	-0.108	-0.051
MRPS15 (UniProt P82914)	-0.061	-0.201	-0.119	0.089	0.069	0.064	0.021	0.106	-0.045	-0.108
NASP (UniProt P49321)	-0.018	0.048	0.079	-0.018	-0.02	0.059	-0.018	-0.004	0.001	-0.022
NDUFA7 (UniProt O95182)	-0.001	-0.033	0.085	0.078	-0.003	0.021	0	0.036	0.005	0.01
MKRN2 (UniProt Q9H000)	-0.038	0.057	-0.16	0.013	-0.058	0.002	-0.011	-0.052	-0.085	0.061
MSH3 (UniProt P20585)	0.009	0.031	0.068	0.017	0.017	0.03	0.004	-0.039	0.008	-0.045
NDUFAF6 (UniProt Q330K2)	0.028	-0.009	0.059	0.058	0.071	0.12	0.065	-0.051	0.049	0.074
MSTO1 (UniProt Q9BUK6)	0.031	0.06	0.075	-0.044	-0.003	0.007	0.038	0.043	0.011	-0.041
NDUFB10 (UniProt O96000)	-0.009	-0.067	0.018	0.03	0.06	0.025	-0.038	-0.021	0.026	0.045
OGFOD2 (UniProt Q6N063)	-0.051	-0.283 (active)	-0.047	0.011	0.089	0.14	0.004	0.041	0.023	0.017
NEDD4 isoform 4 (UniProt P46934)	-0.024	0.067	0.048	-0.011	0.052	0.066	0.048	-0.001	0.003	-0.053
NOP53 (UniProt Q9NZM5)	-0.201	-0.272	-0.231	0.005	-0.298	0.036	-0.147	-0.121	0.058	-0.387
MINK1 (UniProt Q8N4C8)	-0.05	0.053	-0.071	0.036	-0.045	0.001	-0.064	-0.203	-0.003	-0.008
NMRAL1 (UniProt Q9HBL8)	0.239	-0.118	0.841 (active)	-0.054	0.098	0.141	0.029	0.273	-0.055	0.037
NUP85 (UniProt Q9BW27)	0.046	0.08	0.037	0.036	0	0.028	-0.012	-0.066	-0.051	0.008
MRPS24 (UniProt Q96EL2)	-0.175	0.022	-0.032	0.062	0.016	-0.02	0.01	0.039	0.071	-0.1
NFATC2 (UniProt Q13469)	-0.049	0.147	-0.002	0.012	0.04	-0.132	0.053	-0.109	-0.201	0.007
NANS (UniProt Q9NR45)	-0.016	0.031	0.066	-0.022	0.028	0.023	0.036	0.02	0.016	0.022

Target	log2 fold change [1]	log2 fold change [2]	log2 fold change [3]	log2 fold change [4]	log2 fold change [5]	log2 fold change [6]	log2 fold change [7]	log2 fold change [8]	log2 fold change [9]	log2 fold change [10]
MYH10 isoform 3 (UniProt P35580)	-0.002	0.043	0.089	-0.032	0.006	0.01	0.034	0.021	0.015	-0.024
MRPS25 (UniProt P82663)	-0.069	-0.023	-0.022	0.084	-0.048	0	0.083	0.061	-0.036	-0.068
NCOR1 (UniProt O75376)	-0.057	0.021	-0.034	0.041	0.08	0.026	0.044	-0.21	-0.055	-0.051
NAA38 isoform 2 (UniProt Q9BRA0)	0.139	0.083	0.092	-0.003	0.034	0.015	0.044	-0.016	-0.009	0.082
NCL (UniProt P19338)	-0.154	-0.231	-0.723	-0.012	-0.109	-0.017	-0.112	0.061	0.037	-0.148
NA, A0A0B4J2A0	-0.037	0.07	0.065	-0.009	0.037	0.038	0.108	0.026	-0.055	-0.007
MRPS35 (UniProt P82673)	-0.068	-0.028	-0.048	0.14	0.003	-0.043	0.022	0.096	0.042	-0.08
MRPS10 (UniProt P82664)	-0.036	-0.089	-0.103	0.048	0.102	0.023	-0.037	0.04	0.001	-0.012
NR2C2AP isoform 2 (UniProt Q86WQ0)	0.032	0.028	-0.013	0.048	0.041	0.026	-0.08	-0.134	-0.089	-0.013
NOP56 (UniProt O00567)	-0.093	-0.012	-0.676 (active)	0.087	-0.232	0.045	-0.164	-0.109	-0.111	-0.15
NGLY1 (UniProt Q96IV0)	0.035	-0.06	-0.036	-0.014	0.17	0.023	-0.001	0.045	-0.023	-0.024
NPEPPS (UniProt P55786)	0.002	0.058	0.054	-0.027	0.061	0.002	0.005	0.035	-0.009	0.045
NAP1L1 (UniProt P55209)	-0.021	0.006	0.036	0.035	-0.048	0.066	0.026	-0.018	-0.02	0.07
NEDD4L (UniProt Q96PU5)	0.014	0.078	-0.078	0.005	0.016	0.035	0.146	0.019	-0.026	-0.076
MRPS22 (UniProt P82650)	-0.052	0.026	-0.021	0.16	-0.082	0	0.026	0.068	-0.028	-0.101
MSH2 (UniProt P43246)	0.038	0.109	0.066	-0.004	0.037	0.025	-0.016	0.035	-0.064	-0.059
MITD1 (UniProt Q8WV92)	0.011	-0.009	0.148	0.037	0.044	0.036	-0.015	0.101	0.03	-0.024
OXSR1 (UniProt O95747)	0.042	0.091	-0.024	-0.056	0.106	0.004	0.039	0.054	-0.008	0.007
MRPS2 (UniProt Q9Y399)	0.004	-0.064	-0.083	0.052	0.093	0.01	0.083	-0.033	-0.01	-0.112
NNT (UniProt Q13423)	-0.008	0.051	0.089	-0.012	0.044	0.01	0.005	-0.005	-0.001	0.043

Target	log2 fold change [1]	log2 fold change [2]	log2 fold change [3]	log2 fold change [4]	log2 fold change [5]	log2 fold change [6]	log2 fold change [7]	log2 fold change [8]	log2 fold change [9]	log2 fold change [10]
NOP2 isoform 4 (UniProt P46087)	-0.17	-0.261	-0.349	-0.064	-0.045	0.272	-0.255	0.078	0.023	0.006
NME1 isoform 2 (UniProt P15531)	0.034	-0.015	0.038	0.092	0.063	-0.05	-0.048	-0.001	0.032	0.074
NDFIP1 (UniProt Q9BT67)	-0.066	0.07	-0.046	0.077	-0.244	0.046	0.005	0.122	-0.234	-0.168
NFE2 (UniProt Q16621)	0.009	0.005	-0.025	-0.001	-0.002	0.158	-0.012	-0.009	-0.02	-0.019
NUMA1 (UniProt Q14980)	-0.03	-0.006	-0.109	0.017	0.02	0.019	0.031	-0.054	-0.055	-0.211
OSTM1 (UniProt Q86WC4)	0.034	0.111	0.077	0.107	-0.106	0.001	0.044	-0.047	-0.035	-0.002
PAK1 isoform 2 (UniProt Q13153)	0.063	0.105	0.067	-0.013	0.009	0.086	0.027	-0.008	0.014	0.083
MRPS26 (UniProt Q9BYN8)	-0.081	0.004	0.004	0.157	0.038	0.088	-0.042	0.06	-0.19	0.024
MYH11 isoform 2 (UniProt P35749)	0.046	-0.081	0.096	0.02	0.032	0.018	-0.026	0.036	-0.046	0.028
MRPS9 (UniProt P82933)	-0.057	-0.019	-0.087	0.137	0.019	0.04	0.023	0.043	0.002	-0.095
NUDCD2 (UniProt Q8WVJ2)	0.054	-0.003	0.019	-0.071	0.025	0.018	-0.014	0.012	-0.107	-0.08
OTULIN (UniProt Q96BN8)	-0.023	0.054	0.091	-0.143	0.066	0.06	-0.027	0.039	-0.042	-0.086
MRPL47 (UniProt Q9HD33)	-0.189	-0.107	-0.098	0.096	-0.002	-0.047	-0.012	0.094	-0.004	-0.273
NSUN2 (UniProt Q08J23)	-0.017	0.137	-0.002	0.038	-0.018	0.006	-0.052	-0.112	-0.067	0.064
MTOR (UniProt P42345)	0.015	0.041	0.021	-0.011	0.036	0.047	0.034	-0.004	0.065	-0.03
OPA1 isoform 2 (UniProt O60313)	0.041	0.081	0.031	-0.021	0.07	0.01	0.126	0.027	-0.006	0.078
MLX (UniProt Q9UH92)	0.038	0.135	-0.057	0.062	0.032	-0.094	-0.041	-0.076	-0.012	-0.143
NDUFB8 (UniProt O95169)	-0.026	-0.047	0.129	0.005	0.033	0.087	-0.026	0.07	-0.008	0.06
NCAPG (UniProt Q9BPX3)	-0.007	0.114	0.013	-0.03	0.005	0.002	0.027	0.043	-0.044	-0.104
